Laboratory results published in PubChem BioAssay (EPA / NIEHS).
Active and inactive are the calls of the source. The calls were made as follows: active = hit-call score of the fitted dose curve at least 0.9, where 1 is the maximum; inactive = score below 0.9.

Legend:
[1] = ATG_E_Box_CIS: Attagene CIS-FACTORIAL HepG2 Assay for human Enhancer Box (E-box) (AID 2282936); conditions: HepG2 E-box cis-reporter transcription, actives raise or lower the signal
Summary of the method: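 HepG2 cells transiently transfected with multiplexed cis-element reporter units, dosed 24 h; reporter mRNA quantified by RT-PCR, 6-FAM labelling, HpaI digestion and capillary electrophoresis. E-box (USF1) signal fitted bidirectionally vs DMSO.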

[2] = ATG_M_61_CIS: Attagene CIS-FACTORIAL HepG2 Assay for M61 Transcription Factor (Internal Marker) (AID 2282937); conditions: HepG2 Attagene CIS-FACTORIAL M61 internal marker reporter; actives raise or lower the signal
Summary of the method: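 Transfect HepG2 with MRTUs; dose 24 h; isolate RNA; reverse-transcribe with DNase I treatment; PCR-amplify, FAM-label and cut with HpaI for 2 h at 37 C; resolve by CE. Bidirectional fitting against DMSO.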

[3] = ATG_EGR_CIS: Attagene CIS-FACTORIAL HepG2 Assay for human Early Growth Response 1 (EGR1) (AID 2282938); conditions: HepG2 Attagene CIS-FACTORIAL EGR reporter mRNA; actives raise or lower the signal
Summary of the method: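 After a 24 h treatment of transiently transfected HepG2 cells, total RNA was reverse-transcribed and reporter sequences PCR-amplified, labelled and run on capillary electrophoresis. Reporters sit under cis-regulatory promoters sensing endogenous factors.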

[4] = ATG_M_19_CIS: Attagene CIS-FACTORIAL HepG2 Assay for M19 Transcription Factor (Internal Marker) (AID 2282939); conditions: HepG2 Attagene CIS-FACTORIAL M19 internal marker reporter; actives raise or lower the signal
Summary of the method: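 In this multiplexed cell assay, transiently transfected HepG2 reporter units report endogenous transcription-factor activity; after 24 hours of treatment, labelled reporter cDNA fragments are quantified by capillary electrophoresis and fitted bidirectionally against DMSO.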

[5] = ATG_ERE_CIS: Attagene CIS-FACTORIAL HepG2 Assay for Estrogen Response Element (ERE) (AID 2282940); conditions: HepG2 ERE cis-reporter, Attagene RNA transcript; actives raise or lower the signal
Summary of the method: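 Measuring endogenous transcription factor output, the assay doses transfected HepG2 cells for 24 hours and quantifies reporter transcripts by fluorescent RT-PCR and capillary electrophoresis, with DMSO as baseline.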

[6] = ATG_Ets_CIS: Attagene CIS-FACTORIAL HepG2 Assay for human Erythroblast Transformation Specific (ETS) (AID 2282941); conditions: HepG2 ETS cis-reporter transcription, actives raise or lower the signal
Summary of the method: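 HepG2 cells transiently transfected with cis-promoter reporter transcription units were dosed for 24 h; reporter mRNA was measured by RT-PCR, 6-FAM primer extension, HpaI digestion and capillary electrophoresis, with bidirectional fitting against DMSO baseline.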

[7] = biological target: Hepatocyte nuclear factor 3-beta (Homo sapiens) (UniProt Q9Y261); test: ATG_FoxA2_CIS: Attagene CIS-FACTORIAL HepG2 Assay for human Forkhead box A2 (FOXA2) (AID 2282942); conditions: HepG2 cis-reporter transcription factor activity, 24 h; actives raise or lower the signal
Sequence of Hepatocyte nuclear factor 3-beta (Homo sapiens) (Q9Y261 whole entry, looked up): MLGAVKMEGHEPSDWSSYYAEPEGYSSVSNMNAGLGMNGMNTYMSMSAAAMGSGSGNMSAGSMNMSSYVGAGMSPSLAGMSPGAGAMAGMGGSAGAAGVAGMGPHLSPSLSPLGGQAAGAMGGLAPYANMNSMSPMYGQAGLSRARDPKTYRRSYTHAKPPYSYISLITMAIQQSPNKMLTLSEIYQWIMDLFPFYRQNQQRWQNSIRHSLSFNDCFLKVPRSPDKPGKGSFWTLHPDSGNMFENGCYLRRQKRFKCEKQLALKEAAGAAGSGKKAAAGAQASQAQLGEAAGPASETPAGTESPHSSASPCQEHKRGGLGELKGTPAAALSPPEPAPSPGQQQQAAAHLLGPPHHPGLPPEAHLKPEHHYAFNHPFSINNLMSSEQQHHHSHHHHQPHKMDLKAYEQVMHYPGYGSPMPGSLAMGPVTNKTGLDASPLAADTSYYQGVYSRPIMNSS
Summary of the method: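 24 h dosing of HepG2 bearing cis-reporter constructs; mRNA readout by RT-PCR/CE fluorescence; bidirectional fit, DMSO baseline.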

[8] = ATG_FoxO_CIS: Attagene CIS-FACTORIAL HepG2 Assay for human Forkhead box O (FoxO) (AID 2282943); conditions: HepG2 Attagene cis-reporter, FoxO element, mRNA; actives raise or lower the signal
Summary of the method: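 HepG2 cells transiently transfected with cis-element-driven reporter units report endogenous FoxO activity. After 24 h chemical exposure, reporter mRNA quantified by RT-PCR, fluorescent labeling, HpaI digestion and capillary electrophoresis; bidirectional fit versus DMSO.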

[9] = ATG_GATA_CIS: Attagene CIS-FACTORIAL HepG2 Assay for human GATA Binding Protein (AID 2282944); conditions: HepG2 GATA cis-element reporter, Attagene multiplex mRNA; actives raise or lower the signal
Summary of the method: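 Measures endogenous transcription factor-driven reporter mRNA in HepG2 cells transiently carrying cis-regulated constructs. 24 h dosing; RNA via oligo(dT) reverse transcription, PCR, HpaI digestion, capillary electrophoresis; fitted relative to DMSO.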

[10] = ATG_GLI_CIS: Attagene CIS-FACTORIAL HepG2 Assay for human Zinc Finger Protein GLI1 (AID 2282945); conditions: HepG2, Attagene cis-factorial reporter mRNA, GLI element; actives raise or lower the signal
Summary of the method: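 Transiently transfected HepG2 cells report endogenous transcription factor activity via cis-element-driven reporter units. After 24 h compound exposure, reporter mRNA was measured by RT-PCR with capillary electrophoresis; bidirectional fitting against DMSO baseline.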

[11] = biological target: Bile acid receptor (Homo sapiens) (UniProt Q96RI1); test: ATG_IR1_CIS: Attagene CIS-FACTORIAL HepG2 Assay for human Nuclear Receptor Subfamily 1 Group H Member 4 (NR1H4), IR1 submotif (AID 2282946); conditions: IR1 reporter transcription, actives raise or lower the signal
Sequence of Bile acid receptor (Homo sapiens) (Q96RI1 whole entry, looked up): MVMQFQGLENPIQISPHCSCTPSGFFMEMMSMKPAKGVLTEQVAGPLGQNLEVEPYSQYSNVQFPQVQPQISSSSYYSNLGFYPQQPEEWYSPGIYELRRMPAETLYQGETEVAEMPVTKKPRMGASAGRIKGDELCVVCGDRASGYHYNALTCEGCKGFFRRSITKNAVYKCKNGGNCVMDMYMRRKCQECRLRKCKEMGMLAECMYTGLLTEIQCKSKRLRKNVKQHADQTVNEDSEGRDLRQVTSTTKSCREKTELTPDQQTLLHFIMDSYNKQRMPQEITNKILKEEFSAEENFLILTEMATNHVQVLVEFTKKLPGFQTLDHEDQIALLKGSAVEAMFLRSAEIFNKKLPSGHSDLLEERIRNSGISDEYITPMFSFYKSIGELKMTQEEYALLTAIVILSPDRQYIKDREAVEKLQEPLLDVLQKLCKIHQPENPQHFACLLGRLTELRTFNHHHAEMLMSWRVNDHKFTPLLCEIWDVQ
Summary of the method: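 HepG2 cells transiently transfected with multiple cis-promoter-driven reporter units to measure endogenous transcription factor activity; 24 h exposure. Reporter mRNA read by RT-PCR, FAM labelling, HpaI digestion and capillary electrophoresis. Bidirectional fit versus DMSO.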

[12] = ATG_ISRE_CIS: Attagene CIS-FACTORIAL HepG2 Assay for human Interferon Regulatory Factor 1 (IRF1) binding to an Interferon-Stimulated Response Element (ISRE) (AID 2282948); conditions: HepG2 ISRE cis-reporter (Attagene), mRNA transcription readout; actives raise or lower the signal
Summary of the method: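 HepG2 cells transiently transfected with multiplexed cis-promoter reporter units; after 24 h compound exposure, reporter mRNA quantified by RT-PCR, FAM labelling, HpaI digestion and capillary electrophoresis. Bidirectional fit versus DMSO baseline.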

[13] = ATG_M_32_CIS: Attagene CIS-FACTORIAL HepG2 Assay for M32 Transcription Factor (Internal Marker) (AID 2282949); conditions: HepG2 Attagene cis-factorial M32 reporter, mRNA; actives raise or lower the signal;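 also: background control marker of the multiplexed CIS panel rather than a real target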
Summary of the method: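 Fluorescent capillary electrophoresis peaks of HpaI-digested, FAM-labelled RT-PCR reporter products give the signal. Source: transiently transfected human liver HepG2 cells, 24 h after chemical dosing; bidirectional fitting against DMSO.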

[14] = ATG_M_06_CIS: Attagene CIS-FACTORIAL HepG2 Assay for M06 Transcription Factor (Internal Marker) (AID 2282950); conditions: HepG2 Attagene CIS-FACTORIAL M06 internal marker reporter; actives raise or lower the signal
Summary of the method: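 One of many multiplexed endpoints: HepG2 reporter mRNA after 24 h dosing, detected by RT-PCR and capillary electrophoresis fluorescence; gain or loss of signal analysed against DMSO.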

[15] = biological target: Hypoxia-inducible factor 1-alpha (Homo sapiens) (UniProt Q16665); test: ATG_HIF1a_CIS: Attagene CIS-FACTORIAL HepG2 Assay for human Hypoxia Inducible Factor 1 (HIF1A) (AID 2282951); conditions: HepG2 Attagene cis-factorial HIF1a reporter transcription; actives raise or lower the signal
Sequence of Hypoxia-inducible factor 1-alpha (Homo sapiens) (Q16665 whole entry, looked up): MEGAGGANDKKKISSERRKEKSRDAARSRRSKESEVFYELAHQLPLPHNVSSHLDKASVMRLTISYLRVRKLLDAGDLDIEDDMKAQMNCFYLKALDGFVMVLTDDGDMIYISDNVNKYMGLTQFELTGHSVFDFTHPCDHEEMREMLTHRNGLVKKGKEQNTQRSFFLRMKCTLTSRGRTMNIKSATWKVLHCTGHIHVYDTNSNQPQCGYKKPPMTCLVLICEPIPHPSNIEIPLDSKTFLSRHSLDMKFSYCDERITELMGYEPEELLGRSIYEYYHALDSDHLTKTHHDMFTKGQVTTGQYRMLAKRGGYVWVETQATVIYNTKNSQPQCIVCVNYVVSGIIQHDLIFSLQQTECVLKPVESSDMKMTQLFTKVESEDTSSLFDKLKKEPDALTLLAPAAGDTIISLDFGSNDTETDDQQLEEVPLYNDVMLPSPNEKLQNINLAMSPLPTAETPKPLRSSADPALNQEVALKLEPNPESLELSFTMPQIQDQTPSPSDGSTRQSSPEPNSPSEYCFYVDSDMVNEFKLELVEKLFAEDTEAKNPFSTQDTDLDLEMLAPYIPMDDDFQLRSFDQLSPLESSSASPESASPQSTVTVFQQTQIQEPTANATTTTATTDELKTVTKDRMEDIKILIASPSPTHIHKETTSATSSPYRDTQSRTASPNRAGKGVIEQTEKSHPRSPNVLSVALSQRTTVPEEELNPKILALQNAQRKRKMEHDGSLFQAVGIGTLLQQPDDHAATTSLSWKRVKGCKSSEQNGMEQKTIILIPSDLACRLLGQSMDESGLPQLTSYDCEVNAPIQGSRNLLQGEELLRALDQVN
Summary of the method: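 After 24 h chemical exposure of reporter-transfected HepG2 cells, reporter cDNA was PCR-amplified, labelled by 6-FAM primer extension (2 min 95 C, 20 s 68 C, 10 min 72 C), HpaI-cut (2 h, 37 C) and analysed by CE.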

[16] = biological target: Hepatocyte nuclear factor 6 (Homo sapiens) (UniProt Q9UBC0); test: ATG_HNF6_CIS: Attagene CIS-FACTORIAL HepG2 Assay for human Hepatocyte Nuclear Factor 6 (HNF6) (AID 2282952); conditions: HepG2 Attagene cis-factorial HNF6 reporter transcription; actives raise or lower the signal
Sequence of Hepatocyte nuclear factor 6 (Homo sapiens) (Q9UBC0 whole entry, looked up): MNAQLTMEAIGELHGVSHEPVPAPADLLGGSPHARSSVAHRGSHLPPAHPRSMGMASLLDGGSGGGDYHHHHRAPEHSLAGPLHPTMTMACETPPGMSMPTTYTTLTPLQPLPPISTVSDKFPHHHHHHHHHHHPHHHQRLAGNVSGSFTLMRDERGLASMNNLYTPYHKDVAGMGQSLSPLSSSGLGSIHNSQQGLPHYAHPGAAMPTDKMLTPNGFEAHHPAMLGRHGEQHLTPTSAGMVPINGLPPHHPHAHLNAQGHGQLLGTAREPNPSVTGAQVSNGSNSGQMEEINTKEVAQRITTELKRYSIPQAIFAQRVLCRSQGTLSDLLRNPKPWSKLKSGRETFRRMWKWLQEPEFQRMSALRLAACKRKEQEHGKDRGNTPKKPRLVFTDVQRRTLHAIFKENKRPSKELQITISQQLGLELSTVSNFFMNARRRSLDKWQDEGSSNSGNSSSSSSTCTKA
Summary of the method: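 HepG2 cells transiently transfected with cis-element-driven multiple reporter transcription units, dosed 24 h; reporter mRNA quantified by RT-PCR, FAM primer extension, HpaI digestion and capillary electrophoresis; bidirectional fit versus DMSO baseline.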

[17] = ATG_MRE_CIS: Attagene CIS-FACTORIAL HepG2 Assay for human Metal Responsive Element (MRE) (AID 2282954); conditions: HepG2 MRE cis-reporter transcription, Attagene multiplex; actives raise or lower the signal
Summary of the method: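 HepG2 cells transiently transfected with cis-element-driven reporter units; mRNA measured 24 h after dosing. Reporter transcripts quantified by RT-PCR, FAM labelling, HpaI digestion and capillary electrophoresis; bidirectional fit versus DMSO.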

[18] = ATG_PBREM_CIS: Attagene CIS-FACTORIAL HepG2 Assay for human Phenobarbital-responsive Enhancer Module (PBREM) (AID 2282955); conditions: HepG2 PBREM cis-reporter, Attagene multiplexed transcription; actives raise or lower the signal
Summary of the method: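 Measures endogenous factor action on a phenobarbital-responsive enhancer module. HepG2 transiently carrying cis reporters, 24 h treatment, mRNA read-out by RT-PCR plus capillary electrophoresis.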

[19] = ATG_GRE_CIS: Attagene CIS-FACTORIAL HepG2 Assay for human Glucocorticoid Response Elements (GRE) (AID 2282947); conditions: HepG2 GRE cis-reporter, Attagene multiplex mRNA; actives raise or lower the signal
Summary of the method: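 Transiently transfected HepG2 cells carrying GRE cis-reporter units (endogenous TF activity) dosed 24 h; reporter mRNA quantified by RT-PCR, 6-FAM labelling, HpaI digestion and capillary electrophoresis. Bidirectional fit versus DMSO baseline.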

[20] = biological target: Heat shock factor protein 1 (Homo sapiens) (UniProt Q00613); test: ATG_HSE_CIS: Attagene CIS-FACTORIAL HepG2 Assay for human Heat Shock Transcription Factor 1 (HSE) (AID 2282953); conditions: HepG2 HSE cis-reporter, Attagene RNA transcription; actives raise or lower the signal
Sequence of Heat shock factor protein 1 (Homo sapiens) (Q00613 whole entry, looked up): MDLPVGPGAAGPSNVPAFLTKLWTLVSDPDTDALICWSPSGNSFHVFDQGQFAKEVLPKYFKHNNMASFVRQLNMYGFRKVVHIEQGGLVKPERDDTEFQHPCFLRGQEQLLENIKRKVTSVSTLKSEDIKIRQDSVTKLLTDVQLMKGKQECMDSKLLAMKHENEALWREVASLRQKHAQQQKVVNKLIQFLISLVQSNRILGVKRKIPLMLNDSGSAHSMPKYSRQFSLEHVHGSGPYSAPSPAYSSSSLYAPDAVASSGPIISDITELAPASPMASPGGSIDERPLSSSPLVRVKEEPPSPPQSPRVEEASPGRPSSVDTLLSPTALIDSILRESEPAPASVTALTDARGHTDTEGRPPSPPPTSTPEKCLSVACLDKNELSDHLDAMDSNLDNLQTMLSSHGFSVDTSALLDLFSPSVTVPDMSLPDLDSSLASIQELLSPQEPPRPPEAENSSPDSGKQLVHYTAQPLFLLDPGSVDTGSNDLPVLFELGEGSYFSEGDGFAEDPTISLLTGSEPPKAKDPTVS
Summary of the method: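 Using HepG2 with transfected cis-driven reporter constructs, compound effects on endogenous factor activity are scored as reporter mRNA change at 24 h. Detection: RT-PCR, HpaI digestion, capillary electrophoresis; bidirectional fitting to DMSO.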

Measured: AC50

CCN(CCO)c1cccc(C)c1
inactive: [1] | [2] | [3] | [4] | [5] | [6] | [7] | [8] | [9] | [10] | [11] | [12] | [13] | [14] | [15] | [16] | [17] | [18]

O=C(O)CC(C(=O)O)C(CC(=O)O)C(=O)O (stereo not given)
inactive: [1] | [2] | [3] | [4] | [5] | [6] | [7] | [8] | [9] | [10] | [11] | [19] | [13] | [14] | [15] | [16] | [17] | [18]

CCCC(=O)OCc1ccccc1
inactive: [1] | [2] | [3] | [4] | [5] | [6] | [7] | [8] | [9] | [10] | [11] | [13] | [14] | [15] | [16]

CC(=O)OCC(C)OC(C)=O (stereo not given)
inactive: [1] | [2] | [3] | [4] | [5] | [6] | [7] | [8] | [9] | [10] | [11] | [12] | [14] | [15] | [17]

Cc1cc(C)c(C)c(C)c1
inactive: [1] | [2] | [3] | [4] | [5] | [6] | [7] | [8] | [9] | [10] | [11] | [13] | [14] | [15] | [16] | [17] | [18]

c1ccc(CCCc2ccncc2)cc1
active: [6] 155 µM | [20] 144 µM
inactive: [1] | [2] | [3] | [4] | [5] | [7] | [8] | [9] | [10] | [11] | [19] | [12] | [14] | [15] | [16]

Cn1c(=O)[nH]c2ncn(C)c2c1=O
inactive: [1] | [2] | [3] | [4] | [5] | [6] | [7] | [8] | [9] | [10] | [11] | [19] | [12] | [13] | [14] | [16] | [20]

CCOC(=O)[C@H](C)O
inactive: [1] | [2] | [3] | [4] | [5] | [6] | [7] | [8] | [9] | [10] | [11] | [19] | [12] | [14] | [15] | [16] | [20] | [18]
